# Reference: PubChem BioAssay
# Active and inactive are the calls of the source.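 The calls were made as follows, unless noted: active = fluorescence slope higher than the sample average by over 3 SD (cut at about -0.22 in these data, passing the limit was not always enough); inactive = the rest.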
# Assays:
# [1] = inhibitors of TNFa-induced NFkB p65 translocation, primary screen, imaging, HUVEC, MLSMR starter and 10KST1 sets (AID 438;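 active = inhibition above 20% together with a positive visual image hit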;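 also: compound added about 3h40 before a 20 min TNFalpha stimulation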;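 as to inhibition: signal is the nuclear over cytoplasmic p65 intensity ratio per well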); conditions: HUVEC TNFa-induced p65 nuclear translocation; cell count: measured here: nuclei count (cytotoxicity indicator), at 2.08 µM; inhibition: at 2 µM, stronger effect = higher value, 0% TNFa-plus-vehicle, 100% no-TNFa wells
# [2] = reduction of polyQ htt aggregates in cells – imaging, exon1htt(103Q)mCFP cells, high-content imaging, primary screen (AID 483;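 active = visual image review flags a hit and inhibition of aggregation exceeds 20%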;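 also: compound exposure lasted 3 days before fixation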;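 as to nuclei count: percent of the per-plate median nuclei count of sample wells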); conditions: exon1htt(103Q)mCFP cell line, aggregate imaging, at 2 µM; inhibition of aggregation: stronger effect = higher value; nuclei count: measured here: cell count, toxicity
# [3] = endothelial E-selectin expression blockers – imaging, HUVEC, immunofluorescence, MLSMR starter and 10KST1 sets, primary screen (AID 487;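 active = visually confirmed hit in the image check and inhibition above 20%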;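 as to inhibition: signal is fraction of cell area covered by stained E-selectin grains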;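 as to nuclei count: 100% = median nuclei count of all wells on the same plate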); conditions: HUVEC TNFalpha-induced E-selectin immunofluorescence imaging, at 2 µM; inhibition: stronger effect = higher value; nuclei count: measured here: cell number, toxicity
# [4] = molecular target: Voltage-gated potassium channel subunit beta-2 (Rattus norvegicus) (UniProt P62483); assay: inhibitors of rat Kvbeta2 reductase activity – biochemical, NADPH fluorescence, primary screen (AID 622); conditions: recombinant KvBeta, 4-cyanobenzaldehyde reduction, at 10 µM, stronger effect = higher value;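 also: slope of raw intensity against log time taken from 70 to 1610 s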
# Chain of Voltage-gated potassium channel subunit beta-2 (Rattus norvegicus) (P62483 whole entry, looked up): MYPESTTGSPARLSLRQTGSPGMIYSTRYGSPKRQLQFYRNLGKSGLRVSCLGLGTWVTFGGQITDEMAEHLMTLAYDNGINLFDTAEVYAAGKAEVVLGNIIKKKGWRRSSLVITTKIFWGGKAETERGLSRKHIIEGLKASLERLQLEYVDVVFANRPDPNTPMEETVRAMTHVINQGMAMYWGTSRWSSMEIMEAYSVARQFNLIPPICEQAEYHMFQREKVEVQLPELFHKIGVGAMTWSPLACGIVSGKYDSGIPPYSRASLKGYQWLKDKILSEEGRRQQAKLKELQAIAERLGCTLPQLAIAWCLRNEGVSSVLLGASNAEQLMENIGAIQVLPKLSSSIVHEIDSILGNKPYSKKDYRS
# [5] = molecular target: Voltage-gated potassium channel subunit beta-2 (Rattus norvegicus) (UniProt P62483); assay: enhancers of rat Kvbeta2 NADPH turnover – biochemical, NADPH fluorescence, primary screen (AID 623;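 active = NADPH fluorescence slope more negative than the mean of all samples by about 3 SD, 99.7% confidence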;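 also: fluorescence intensity change per second fitted from 20 to 320 s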); conditions: Recombinant KvBeta, NADPH fluorescence decrease slope, 10 min; at 10 µM; stronger effect = lower value
# [6] = molecular target: Alpha-2C adrenergic receptor (Homo sapiens) (UniProt P18825); assay: compounds altering alpha2C-coupled GIRK flux – cell-based, HEK293 alpha2C/GIRK1/2, thallium flux, primary screen (AID 624;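 active = fluorescence slope after compound addition differing from the mean of all screened samples at 99.7% confidence, in either direction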;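 also: slope of fluorescence ratio to pre-addition baseline per second over 15 to 24 s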); conditions: thallium flux BTC fluorescence, at 10 µM, actives lie on both sides
# Chain of Alpha-2C adrenergic receptor (Homo sapiens) (P18825 whole entry, looked up): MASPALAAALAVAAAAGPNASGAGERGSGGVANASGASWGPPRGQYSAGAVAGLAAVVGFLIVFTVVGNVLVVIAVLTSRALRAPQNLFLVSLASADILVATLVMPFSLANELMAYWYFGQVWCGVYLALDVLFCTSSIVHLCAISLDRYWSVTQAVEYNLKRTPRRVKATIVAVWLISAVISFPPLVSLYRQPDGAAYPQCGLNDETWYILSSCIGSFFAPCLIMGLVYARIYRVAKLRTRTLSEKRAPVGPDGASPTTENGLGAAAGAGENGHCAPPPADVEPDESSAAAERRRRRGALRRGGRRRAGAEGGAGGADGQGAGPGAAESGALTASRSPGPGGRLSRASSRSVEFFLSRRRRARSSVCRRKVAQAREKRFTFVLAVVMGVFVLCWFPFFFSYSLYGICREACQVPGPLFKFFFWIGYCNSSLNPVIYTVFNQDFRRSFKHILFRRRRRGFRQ
# [7] = blockers of RIG-like receptor reporter activation – cell-based, Sendai virus stimulus, luciferase, 10K MLSCN set, TLR/RLR signaling modifier project, primary screen (AID 602276;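 active = inhibition at or above 50% at 10 µM; inactive = inhibition below 50%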;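 also: firefly luciferase from ISG56 promoter only with Renilla not read in this screen; 0% = Sendai virus plus DMSO and 100% = medium plus DMSO without virus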); conditions: HEK293 RL24 IRF3 luciferase reporter, at 10 µM, stronger effect = higher value
# [8] = TLR3 IRF3 reporter activation blockers – cell-based, poly I:C stimulus, luciferase, 10K MLSCN set, primary screen (AID 602277;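 active = inhibition of the reporter signal at or above 50%; inactive = inhibition below 50%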); conditions: HEK293-TLR3 RL24 IRF3 luciferase reporter, at 10 µM, stronger effect = higher value
smiles,measurement,setting,value
O=C(O)COc1ccc(S(=O)(=O)NCCc2ccccc2)cc1,cell count,[1],596
same,inhibition,[1],-0.8% (inactive)
same,inhibition of aggregation,[2],20.5% (inactive)
same,nuclei count,[2],81.4%
same,inhibition,[3],-54.3% (inactive)
same,nuclei count,[3],119%
same,fluorescence slope,[4],-0.543 (inactive)
same,NADPH fluorescence slope,[5],-6.9e-05 (inactive)
same,slope,[6],0.00764 (inactive)
same,inhibition,[7],13% (inactive)
same,inhibition,[8],24.1% (inactive)
COc1ccc(S(=O)(=O)C(C#N)c2nc3ccccc3nc2N2CCCC(C)C2)cc1 (centres undefined),cell count,[1],714
same,inhibition,[1],-5% (inactive)
same,inhibition of aggregation,[2],-12.7% (inactive)
same,nuclei count,[2],92.2%
same,inhibition,[3],16% (inactive)
same,nuclei count,[3],113%
same,fluorescence slope,[4],-0.417 (inactive)
same,NADPH fluorescence slope,[5],7.1e-06 (inactive)
same,slope,[6],0.00445 (inactive)
same,inhibition,[7],13% (inactive)
same,inhibition,[8],0.928% (inactive)
Cc1ccc(-c2csc3ncn(-n4c(C)ccc4C)c(=O)c23)o1,cell count,[1],575
same,inhibition,[1],6.1% (inactive)
same,inhibition of aggregation,[2],-0.6% (inactive)
same,nuclei count,[2],82.8%
same,inhibition,[3],55.1% (active)
same,nuclei count,[3],66.1%
same,fluorescence slope,[4],-0.468 (inactive)
same,NADPH fluorescence slope,[5],3.1e-05 (inactive)
same,slope,[6],0.00663 (inactive)
same,inhibition,[7],-15.1% (inactive)
same,inhibition,[8],12.5% (inactive)
CCOC(=O)Cc1c(C)c2c(O)cc(O)cc2oc1=O,cell count,[1],450
same,inhibition,[1],9% (inactive)
same,inhibition of aggregation,[2],-19.7% (inactive)
same,nuclei count,[2],111%
same,nuclei count,[3],150%
same,fluorescence slope,[4],-0.0503 (inactive)
same,NADPH fluorescence slope,[5],6.3e-06 (inactive)
same,slope,[6],0.00591 (inactive)
same,inhibition,[7],15.2% (inactive)
same,inhibition,[8],9.57% (inactive)
Cc1onc(-c2ccccc2)c1C(=O)Nc1ccc(S(=O)(=O)N2CCCCC2)cc1,cell count,[1],786
same,inhibition,[1],7.8% (inactive)
same,inhibition of aggregation,[2],-10.9% (inactive)
same,nuclei count,[2],97.3%
same,inhibition,[3],-35.5% (inactive)
same,nuclei count,[3],108%
same,fluorescence slope,[4],-0.599 (inactive)
same,NADPH fluorescence slope,[5],-5.5e-06 (inactive)
same,slope,[6],0.00592 (inactive)
same,inhibition,[7],15.1% (inactive)
same,inhibition,[8],32.9% (inactive)
O=C(O)CCc1ccc(-c2cccs2)o1,cell count,[1],314
same,inhibition,[1],-7.8% (inactive)
same,inhibition of aggregation,[2],-10.2% (inactive)
same,nuclei count,[2],103%
same,inhibition,[3],-23.1% (inactive)
same,nuclei count,[3],118%
same,fluorescence slope,[4],-0.366 (inactive)
same,NADPH fluorescence slope,[5],-0.00014 (inactive)
same,slope,[6],0.00568 (inactive)
same,inhibition,[7],16.2% (inactive)
same,inhibition,[8],27% (inactive)
Cc1cccc(NC(=O)CSc2nnc(-c3ccccc3C)o2)c1,cell count,[1],414
same,inhibition,[1],0.8% (inactive)
same,inhibition of aggregation,[2],-0.2% (inactive)
same,nuclei count,[2],92%
same,nuclei count,[3],116%
same,fluorescence slope,[4],-0.32 (inactive)
same,NADPH fluorescence slope,[5],-4.9e-05 (inactive)
same,slope,[6],0.00441 (inactive)
same,inhibition,[7],-55.2% (inactive)
same,inhibition,[8],-86.9% (inactive)
CCOC(=O)C1C2C=CC3(CN(Cc4ccco4)C(=O)C13)O2 (centres undefined),cell count,[1],480
same,inhibition,[1],5.5% (inactive)
same,inhibition of aggregation,[2],16.2% (inactive)
same,nuclei count,[2],114%
same,inhibition,[3],-57.8% (inactive)
same,nuclei count,[3],115%
same,fluorescence slope,[4],-0.469 (inactive)
same,NADPH fluorescence slope,[5],-6.4e-05 (inactive)
same,slope,[6],0.00537 (inactive)
same,inhibition,[7],13.9% (inactive)
same,inhibition,[8],21.7% (inactive)
O=C1CCCC2=C1C(c1ccc(Br)cc1)c1c([nH]c(=S)[nH]c1=O)N2 (centres undefined),cell count,[1],407
same,inhibition,[1],-3.6% (inactive)
same,inhibition of aggregation,[2],17.6% (inactive)
same,nuclei count,[2],103%
same,inhibition,[3],-41.1% (inactive)
same,nuclei count,[3],109%
same,fluorescence slope,[4],-0.378 (inactive)
same,NADPH fluorescence slope,[5],-5.8e-05 (inactive)
same,slope,[6],0.00391 (inactive)
same,inhibition,[7],6.81% (inactive)
same,inhibition,[8],17.9% (inactive)
O=C(CSc1nnc2c3cc(F)ccc3nc(-c3ccccc3)n12)N1CCOCC1,cell count,[1],597
same,inhibition,[1],4.9% (inactive)
same,inhibition of aggregation,[2],-0.6% (inactive)
same,nuclei count,[2],104%
same,inhibition,[3],-23.2% (inactive)
same,nuclei count,[3],96.3%
same,fluorescence slope,[4],-0.37 (inactive)
same,NADPH fluorescence slope,[5],-7.1e-06 (inactive)
same,slope,[6],0.00625 (inactive)
same,inhibition,[7],-0.506% (inactive)
same,inhibition,[8],-0.765% (inactive)
COC(=O)c1ccccc1NC(=O)Cn1ccnc1,cell count,[1],310
same,inhibition,[1],-5.7% (inactive)
same,inhibition of aggregation,[2],3.6% (inactive)
same,nuclei count,[2],78.1%
same,inhibition,[3],-12% (inactive)
same,nuclei count,[3],86.6%
same,fluorescence slope,[4],-0.591 (inactive)
same,NADPH fluorescence slope,[5],-6.8e-05 (inactive)
same,slope,[6],0.00553 (inactive)
same,inhibition,[7],5.19% (inactive)
same,inhibition,[8],23.4% (inactive)
